# Experimental data from PubChem BioAssay (NCATS).
# Results filed as inconclusive are left out. Calls of active or inactive are those of the source. Calls come from the whole dose curve; as a rule, active = well fitted cell-killing curve with a large enough effect; inconclusive = small, poorly fitted or top-dose-only effect, or effect the other way; inactive = no such curve, though single readings can be large or run the other way.
# Assay: Quantitative High-Throughput drug screen in 47 multiple myeloma cell lines against the NCATS MIPE library collection: FR4_PLB cell viability assay (AID 1918924; note: nearly all actives have a fitted effect of over 35% in size)
# Conditions: FR4_PLB myeloma cells viability, CellTiter-Glo ATP, 48 h; series mostly up to 45.8 µM; viability (% of DMSO control): at the top concentration
# Source text: PI: Beverly A. Mock Ph.D.
# Laboratory of Cancer Biology and Genetics,
# Center for Cancer Research, National Cancer Institute,
# National Institute of Health, Bethesda, Maryland
# Drug resistance and disease progression are common in multiple myeloma (MM) patients, underscoring the need for new therapeutic combinations. […] We hypothesized that effective combinations would reduce MYC expression and enhance p16 activity. […] These preclinical data identify potentially useful drug combinations for evaluation in drug-resistant MM and reveal potential mechanisms of combined drug sensitivity.
# Described herein is the primary MIPE qHTS used to cherrypick compounds. Validated compounds were then further tested for potential synergistic activiy.
# [1] Peat TJ, Gaikwad SM, Dubois W, Gyabaah-Kessie N, Zhang S, Gorjifard S, Phyo Z, Andres M, Hughitt VK, Simpson RM, Miller MA, Girvin AT, Taylor A, Williams D, D'Antonio N, Zhang Y, Rajagopalan A, Flietner E, Wilson K, Zhang X, Shinn P, Klumpp-Thomas C, McKnight C, Itkin Z, Chen L, Kazandijian D, Zhang J, Michalowski AM, Simmons JK, Keats J, Thomas CJ, Mock BA. Drug combinations identified by high-throughput screening promote cell cycle transition and upregulate Smad pathways in myeloma. Cancer Lett. 2023 Aug 1;568:216284. doi: 10.1016/j.canlet.2023.216284. Epub 2023 Jun 24. PMID: 37356470; PMCID: PMC10408729.
# SEQUENCE No. (e.g., 1, 2, 3, etc.); […] (e.g., Cells, Incubation, Reagent, etc.); VALUE and DESCRIPTION.
# 1; Cells; 5 uL; white, solid bottom 1536-well Greiner assay plate.
# 2; Compounds; 23 nL; Kalypsis pin tool (Wako USA) equipped with a 1536-well pin head to transfer to the assay plates.
# 3; Incubation; 48 hours; 37C incubation.
# 4; Reagent;5uL; CellTiter Glo (Promega).
# 5; Detector; 425V; Luminescence; Viewlux PerkinElmer.
# NOTES (numbers refer to Sequence numbers above)
# 1. The cell-based screening methods employed in this study were like those previously published. Briefly, the corresponding myeloma cell lines were screened in 1,536-well plates with 500 cells, 5-uL per well for inhibition of cell viability (assessed by measuring ATP levels with CellTiterGlo).
# 2. NCATS MIPE 4.0 library of approved and investigational drugs were added using the Kalypsis pin tool. Wells treated with DMSO only for 100% viability and media only wells for 0% viability were used as controls.
# 3. The assay plates were covered and incubated for 48 hours in a 37C, 5% CO2 incubator with controlled humidity.
# 4. After 48 hours, CellTilter-GloTM luminescent substrate mix (Promega) reagent was added to the assay plate and plates we incubated for 5 min at room temperature.
# 5. Signal was measured as median relative luminescence units on a ViewLux (PerkinElmer) multiplate reader.
# [1] Heske CM, Davis MI, Baumgart JT, Wilson K, Gormally MV, Chen L, Zhang X, Ceribelli M, Duveau DY, Guha R, Ferrer M, Arnaldez FI, Ji J, Tran HL, Zhang Y, Mendoza A, Helman LJ, Thomas CJ. Matrix Screen Identifies Synergistic Combination of PARP Inhibitors and Nicotinamide Phosphoribosyltransferase (NAMPT) Inhibitors in Ewing Sarcoma. Clin Cancer Res. 2017 Dec 1;23(23):7301-7311. doi: 10.1158/1078-0432.CCR-17-1121. Epub 2017 Sep 12. PMID: 28899971; PMCID: PMC6636827.
# Potency is the fitted concentration of half-maximal effect.
Compound,viability (% of DMSO control),Potency
CCC(=O)O[C@]1(C(=O)SCF)[C@H](C)C[C@H]2[C@@H]3C[C@H](F)C4=CC(=O)C=C[C@]4(C)[C@@]3(F)[C@@H](O)C[C@@]21C,92.3% (inactive),–
CN(CCOc1ccc(CC2SC(=O)NC2=O)cc1)c1ccccn1 (stereo not given),120% (inactive),–
CCN(C)C(=O)Oc1cccc([C@H](C)N(C)C)c1,145% (inactive),–
Nc1nc(N)nc(-c2cc(Cl)ccc2Cl)n1,112% (inactive),–
Cc1cccc(Nc2ccncc2S(=O)(=O)NC(=O)NC(C)C)c1,95.5% (inactive),–
CCc1c2c(nc3ccc(OC(=O)N4CCC(N5CCCCC5)CC4)cc13)-c1cc3c(c(=O)n1C2)COC(=O)[C@]3(O)CC,–,0.935 µM (active)
CC(=O)[C@H]1CC[C@H]2[C@@H]3CC=C4C[C@@H](O)CC[C@]4(C)[C@H]3CC[C@]12C,109% (inactive),–
CCN1CCCC1CNC(=O)c1cc(S(N)(=O)=O)ccc1OC (stereo not given),124% (inactive),–
CNS(=O)(=O)Cc1ccc2[nH]cc(CCN(C)C)c2c1,129% (inactive),–
O=c1oc2c(O)c(O)cc3c(=O)oc4c(O)c(O)cc1c4c23,116% (inactive),–
O=C(O)CSCC(=O)NC1CCSC1=O (stereo not given),107% (inactive),–
CC(C)(C)C(=O)OCOP(=O)(COCCn1cnc2c(N)ncnc21)OCOC(=O)C(C)(C)C,–,6.62 µM (active)
CNS(=O)(=O)CCc1ccc2[nH]cc(C3CCN(C)CC3)c2c1,–,16.6 µM (active)
CCn1cc(C(=O)O)c(=O)c2cc(F)c(N3CCNCC3)cc21,125% (inactive),–
CCOCC(O)COc1ccc(NC(=O)CC[S+](C)C)cc1 (stereo not given),133% (inactive),–
N=C(N)c1ccc(OCCCCCOc2ccc(C(=N)N)cc2)cc1,–,18.7 µM (active)
Cn1nnc2c(C(N)=O)ncn2c1=O,160% (inactive),–
COC(=O)Nc1nc2ccc(Sc3ccccc3)cc2[nH]1,–,0.935 µM (active)
OC(Cn1cncn1)(Cn1cncn1)c1ccc(F)cc1F,123% (inactive),–
COc1cc(NS(=O)(=O)c2ccc(N)cc2)nc(OC)n1,109% (inactive),–

Compound,viability (% of DMSO control),Potency
CC(=O)CC(c1ccccc1)c1c(O)c2ccccc2oc1=O (stereo not given),113% (inactive),–
CCCc1nc(C)c2c(=O)[nH]c(-c3cc(S(=O)(=O)N4CCN(CC)CC4)ccc3OCC)nn12,–,8.33 µM (active)
CCN(CC)CCn1c(=O)c(Cc2ccc(OC)cc2)nc2ccccc21,113% (inactive),–
Oc1c(Cl)cc(Cl)c2cccnc12,–,18.7 µM (active)
Cc1ccnc2c1NC(=O)c1cccnc1N2C1CC1,102% (inactive),–
N[C@@H](Cc1ccc(O)c(O)c1)C(=O)O,98.1% (inactive),–
CCOC(=O)c1ccc(OC(=O)CCCCCN=C(N)N)cc1,127% (inactive),–
CCCCc1oc2ccc(NS(C)(=O)=O)cc2c1C(=O)c1ccc(OCCCN(CCCC)CCCC)cc1,–,16.6 µM (active)
CN(C)CCc1c[nH]c2ccc(C[C@H]3COC(=O)N3)cc12,107% (inactive),–
COc1ccc(-c2ccc3cc(C(=O)O)ccc3c2)cc1C12CC3CC(CC(C3)C1)C2,114% (inactive),–
CNC(=O)c1cc(Oc2ccc(NC(=O)Nc3ccc(Cl)c(C(F)(F)F)c3)cc2)ccn1,–,20.9 µM (active)
CCN(CC)CC#CCOC(=O)C(O)(c1ccccc1)C1CCCCC1 (stereo not given),114% (inactive),–
CC[C@H](C)C(=O)O[C@H]1C[C@@H](C)C=C2C=C[C@H](C)[C@H](CC[C@@H]3C[C@@H](O)CC(=O)O3)[C@H]21,–,11.8 µM (active)
Nc1ccc(S(=O)(=O)Nc2ccccn2)cc1,116% (inactive),–
CC(C)(Sc1cc(C(C)(C)C)c(O)c(C(C)(C)C)c1)Sc1cc(C(C)(C)C)c(O)c(C(C)(C)C)c1,115% (inactive),–
OCc1ccc(-c2nn(Cc3ccccc3)c3ccccc23)o1,100% (inactive),–
COc1ccccc1OCC(O)COC(N)=O (stereo not given),109% (inactive),–
S=P(N1CC1)(N1CC1)N1CC1,145% (inactive),–
COc1cc(NCc2ccc3nc(N)nc(N)c3c2C)cc(OC)c1OC,–,16.6 µM (active)
Cc1nnc(C(=O)NC(C)(C)c2nc(C(=O)NCc3ccc(F)cc3)c(O)c(=O)n2C)o1,119% (inactive),–
